Experimental findings from PubChem BioAssay (NCI) are described below.

Common to all, as to experiment: NCI-60 one-dose screen, 48 h (100 = growth as untreated, 0 = no growth, -100 = all killed)
Settings in all cases: 10 µM unless noted

Assay [1] deals with NCI-H23 lung.
The subject of assay [2] is NCI-H226 lung.
Assay [3] has as its system NCI-H322M lung.
Assay [4] deals with HOP-62 NSCLC.
For assay [5], the system named is NCI-H460 lung.
In assay [6] the test system is NCI-H522 lung.
The subject of assay [7] is 786-0 renal.
The test system of assay [8] is COLO 205 colon.
Assay [9] relates to DU-145 prostate.
Assay [10] relates to K-562 leukemia.
Assay [11] relates to MALME-3M melanoma.
In assay [12] the test system is MDA-MB-231 breast.
Assay [13] has as its system RXF 393 renal.
Assay [14] relates to SF-268 CNS.
Assay [15] relates to SF-295 CNS.
The subject of assay [16] is SF-539 CNS.
Assay [17] has as its system UACC-257 melanoma.
For assay [18], the system named is M14 melanoma.
For assay [19], the system named is HCT-15 colon.
Assay [20] deals with A549/ATCC NSCLC.

About 83,000 compounds went through this panel and 20% of them were active in at least one assay; those are over-represented in the sample as a whole.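 For each line, cells grew in 96-well plates with the test compound present at a single concentration for 48 hours.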 A number with no mark means an inactive call. The source made the active and inactive calls. How the source made its calls: active means growth percent below 10; inactive means the rest.

In the case of `O=[N+]([O-])c1ccc2c(c1)S(=O)c1cc([N+](=O)[O-])ccc1N2`, the growth in [1] is 103%; in assay [2], 91.9%; in [3] it was 117%; in [4], 67.3%; in assay [5], 96.4%; in [6] it was 97%. Further, the growth was 108% in assay [7]; 108% in [8]; 116% in [9]; 115% in assay [10]; 113% in assay [11]; 96.3% in assay [12]. The growth was 104% in assay [13]; 104% in [14]; 106% in [15]; 98.3% in assay [16]; 96.6% in assay [17]; 91.7% in [18]. Further, the growth in assay [19] was 99%.
Turning to `O=C(CCc1nnc2sc(Cc3ccccc3Cl)nn12)c1nc2ccccc2[nH]1`, the growth in assay [1] was 90.4%; in assay [2], 89.3%; in [3], 85.2%; in assay [4], 92.1%; in assay [5] it was 99.5%; in assay [6], 96.6%. Besides, the growth was 100% in [20]; 85.8% in assay [7]; 112% in [11]; 76.5% in assay [12]; 90.9% in [13]; 84.9% in assay [14]. Besides, the growth in [15] is 103%; in assay [16], 107%; in assay [17], 102%; in assay [18] it was 99.2%; in assay [19], 92.3%.
Consider `CCN(CC)CCOc1ccccc1-n1c(C)ccc1-c1ccccc1`, for which the growth in [1] is 102%; in assay [2] it was 92%; in assay [3] it was 80.1%; in [4], 106%; in assay [5], 44.2%; in assay [6], 101%. The growth is 88.2% in assay [20]; 70.3% in assay [8]; 103% in assay [9]; -48.1% (active) in assay [10]; 89% in assay [11]; 102% in assay [12]. Also, the growth in assay [13] is 84.6%; in assay [14], 78.5%; in [15], 93%; in [16], 92.7%; in [17] it was 100%; in assay [19] it was 90.5%.
In the case of `O=C1NC(=O)/C(=C\c2ccccc2)C2=C1CCCC2`, the growth is -44.7% (active) in assay [1]; 92.3% in assay [2]; 107% in assay [3]; 119% in assay [4]; 85.5% in assay [5]; -87.4% (active) in [6]. Moreover, the growth was 61.7% in assay [7]; -63.2% (active) in assay [8]; 25.7% in assay [9]; -37.8% (active) in assay [10]; 50.6% in assay [11]; 92.1% in assay [12]. In addition, the growth was 13.3% in [13]; 39.4% in assay [14]; 88.2% in [15]; 27.4% in assay [16]; -64.6% (active) in assay [17]; 36.4% in assay [18]. Also, the growth in [19] was 20.9%.
Take `CN(CC(=O)N(Cc1ccc(C2CCCCC2)cc1)c1ccc(C(=O)O)cc1)S(=O)(=O)c1c(F)c(F)c(F)c(F)c1F`: the growth in assay [1] was -19.9% (active); in assay [2] it was 97.4%; in assay [3], 86.4%; in [4], 60.6%; in assay [5] it was 96%; in assay [6], 44.7%. For the same compound, the growth is 100% in assay [20]; 12.9% in [8]; -18% (active) in [9]; 1.31% (active) in [10]; 62% in assay [11]; -28.7% (active) in assay [12]. Besides, the growth is -87.3% (active) in [13]; 67.5% in [14]; 108% in assay [15]; 99.2% in assay [16]; 31.6% in [17]; 19.9% in assay [18]. In addition, in assay [19], the growth is -46.1% (active).
As for `CC[N+](C)(CC)CCCC(C)Nc1ccnc2cc(Cl)ccc12` (stereo unspecified), the growth is 102% in assay [1]; 96.3% in assay [2]; 96.5% in assay [3]; 113% in [4]; 102% in assay [5]; 108% in [6]. The growth in assay [20] is 107%; in assay [8], 107%; in assay [9] it was 97.7%; in [11], 104%; in assay [12], 114%; in assay [13] it was 125%. Further, the growth in [14] is 91.4%; in [15], 108%; in assay [16], 105%; in assay [17], 107%; in [18], 109%; in assay [19], 110%.
With `COc1ccc(CCN2CCCN3C2=Nc2ccccc2S3(=O)=O)cc1`, the growth was 28.8% in assay [1]; 61.7% in assay [2]; 59.6% in assay [3]; 52.5% in assay [4]; 13.4% in [5]; 17.3% in assay [6]. Further, the growth in assay [20] was 31.7%; in assay [8], 1.13% (active); in assay [9] it was 23%; in assay [10], 15.6%; in assay [11], 68.8%; in assay [12], 49.1%. Also, the growth in assay [13] is -0.424% (active); in [14], 63.1%; in assay [15] it was 14%; in [16] it was -28.2% (active); in assay [17], 75.7%; in assay [18], 31.1%. Besides, the growth in assay [19] is 25.4%.
As to `Cc1cc2cn3c4cccnc4[nH]c(=O)c3c2cc1C`, the growth in [1] was 55.7%; in assay [2] it was 90.3%; in assay [3], 91.8%; in assay [4], 46.8%; in [5], 4.12% (active); in assay [6], -75% (active). The growth in assay [20] was 10.2%; in assay [7] it was -14.5% (active); in [11], 80.1%; in [12], 40.5%; in assay [13], 70.6%; in assay [14], 73.4%. The growth in assay [15] is 34.4%; in assay [16] it was 76.7%; in assay [17], 85.8%; in assay [18], 36.4%; in assay [19] it was -37.7% (active).
